This passage reports Potency and viability results from PubChem BioAssay (NCATS).

In general, viability refers to a read-out of living cells in per cent, often relative to untreated cells.

The target of assay [1] is Cellular tumor antigen p53 (Homo sapiens) (UniProt P04637). Kind of assay: Primary qHTS for small molecule compounds that upregulate eGFP-tagged delta133p53alpha (in C-terminal) cells. (AID 2060324). Further: potency means the concentration at half of the fitted maximal effect. The note with it: NCI-H358 delta133p53alpha-eGFP (C-terminal tag), GFP fluorescence imaging, 24 h; series mostly up to 57.5 µM. In short, it runs like this:
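Read-out: gated-cell GFP peak intensity (laser scanning cytometer), plate-normalized with DMSO as 0% activity, after 24 h compound exposure at 37C. Cells were C-terminal eGFP-tagged delta133p53alpha NCI-H358, doxycycline-induced (100 ng/ml, 24 h) before plating.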

Assay [2] concerns the target Aldehyde dehydrogenase, mitochondrial (Homo sapiens) (UniProt P05091). Kind of assay: qHTS for Inhibitors of the Aldehyde Dehydrogenase Family (ALDH2) Validation screens (AID 2061302; active means well fitted inhibition curve with a large enough effect; title and protocol of this record describe different tests; further: potency means the concentration at half of the fitted maximal effect). Conditions: ALDH inhibition qHTS; series mostly up to 42.6 µM. Background: qHTS replaces the single test concentration by a dilution series.
The target in assay [3] is Retinaldehyde dehydrogenase 3 (Homo sapiens) (UniProt P47895). The assay can be described thus: qHTS for Inhibitors of the Aldehyde Dehydrogenase Family (ALDH1A3) Validation screen (AID 2061312). Further: on the % scale 0 is the no-effect control and ±100 the full control effect; nearly all actives have a fitted effect of over 45% in size. Conditions: ALDH1A3 enzyme inhibition qHTS validation, fluorescence; series mostly up to 84.7 µM.
Assay [4] concerns the target Aldehyde dehydrogenase, mitochondrial (Homo sapiens) (UniProt P05091). The assay can be described thus: qHTS for Inhibitors of the Aldehyde Dehydrogenase Family (ALDH2) Primary screen (AID 2061308). Further: nearly all actives have a fitted effect of over 55% in size. Further: potency means the concentration at half of the fitted maximal effect. The note with it: ALDH2 enzyme inhibition qHTS, 1536-well; series mostly up to 56 µM.
The target in assay [5] is Retinaldehyde dehydrogenase 3 (Homo sapiens) (UniProt P47895). The assay can be described thus: qHTS for Inhibitors of the Aldehyde Dehydrogenase Family (ALDH1A3) Primary screen (AID 2061315).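 Further: plate controls were DMSO vehicle for no effect and reference inhibitor for full effect.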 The note with it: ALDH inhibition qHTS; series mostly up to 56 µM.
The nature of assay [6]: BET inhibitor-based combinations targeting novel dependencies in MECOM-rearranged (r) AML: SET-2 cell line (AID 2202231).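 Further: plate controls were DMSO treated cells for no effect and wells without cells for full effect; nearly all actives have a fitted effect of over 35% in size.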 The note with it: SET-2 AML cells viability, CellTiter-Glo luminescence, 48 h; viability: hits give low values, concentration not given here. The method in brief: (§1)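 AML cell lines seeded at 500 cells/well, treated with 11-point dose curves for 48 h. Viability by CellTiter-Glo luminescence, normalised to DMSO and empty wells; activity expressed as AUC and per-cell-line Z-transformed AUC.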
Background: Cellular ATP, detected with luciferase, serves as a proxy for viable cell number.

A short description of assay [7]: BET inhibitor-based combinations targeting novel dependencies in MECOM-rearranged (r) AML: OCI-AML3 cell line (AID 2202232). Further: nearly all actives have a fitted effect of over 35% in size. Further: potency means the concentration at half of the fitted maximal effect. Conditions: CellTiter-Glo luminescence, 48 h; Potency: OCI-AML3 viability; series mostly up to 46 µM. The method in brief: as §1
Assay [8] in a line: BET inhibitor-based combinations targeting novel dependencies in MECOM-rearranged (r) AML: MV-4-11 cell line (AID 2202233). Further: nearly all actives have a fitted effect of over 45% in size. Further: potency means the concentration at half of the fitted maximal effect. Conditions: MV-4-11 AML viability, CellTiter-Glo luminescence, 48 h; series mostly up to 46 µM. The method in brief: (§2)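 Cells at 500/well were exposed for 48 hr to MIPE v5.0 drugs as 11-point dose curves. Viability was read by CellTiter-Glo luminescence and normalized to DMSO and empty-well controls. Activity was expressed as AUC and per-cell-line Z-AUC.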

The nature of assay [9]: BET inhibitor-based combinations targeting novel dependencies in MECOM-rearranged (r) AML: HNT-34 cell line (AID 2202234). Further: nearly all actives have a fitted effect of over 35% in size. Further: potency means the concentration at half of the fitted maximal effect. Conditions: HNT-34 AML viability, CellTiter-Glo luminescence, 48 h; series mostly up to 46 µM. The method in brief: as §2
Assay [10] is described as follows: BET inhibitor-based combinations targeting novel dependencies in MECOM-rearranged (r) AML: UCSD-AML1 cell line (AID 2202235). Further: nearly all actives have a fitted effect of over 40% in size. Further: potency means the concentration at half of the fitted maximal effect. Conditions: UCSD-AML1 AML cells viability, CellTiter-Glo, 48 h; series mostly up to 46 µM. In short, it runs like this: as §2
Assay [11] in a line: BET inhibitor-based combinations targeting novel dependencies in MECOM-rearranged (r) AML: AML-191 cell line (AID 2202236; further: nearly all actives have a fitted effect of over 35% in size; further: potency means the concentration at half of the fitted maximal effect). The note with it: AML-191 viability, CellTiter-Glo luminescence, 48 h; series mostly up to 46 µM. The method in brief:
as §1

The nature of assay [12]: BET inhibitor-based combinations targeting novel dependencies in MECOM-rearranged (r) AML: AML-194 cell line (AID 2202237;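 further: plate controls were vehicle wells for no effect and wells without cells for full effect; nearly all actives have a fitted effect of over 40% in size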). Conditions: AML-194 (MECOM-r AML) viability, CellTiter-Glo, 48 h; series mostly up to 46 µM. The method in brief:
as §1

Assay [13] deals with Aldehyde dehydrogenase, mitochondrial (Homo sapiens) (UniProt P05091). Kind of assay: qHTS for Inhibitors of the Aldehyde Dehydrogenase Family (ALDH2) Confirmatory screens (AID 2061303; active means well fitted inhibition curve with a large enough effect; title and protocol of this record describe different tests; further: nearly all actives have a fitted effect of over 45% in size; further: potency means the concentration at half of the fitted maximal effect). Conditions: ALDH inhibition qHTS; series mostly up to 45.4 µM.
Assay [14] in a line: qHTS for Inhibitors of the Aldehyde Dehydrogenase Family (ALDH1A2, ALDH1A3, ALDH2, ALDH3A1) (AID 2061307). Further: nearly all actives have a fitted effect of over 50% in size. Conditions: ALDH inhibition qHTS; series mostly up to 50.3 µM.
For assay [15], the target named is Retinal dehydrogenase 2 (Homo sapiens) (UniProt O94788). The assay can be described thus: qHTS for Inhibitors of the Aldehyde Dehydrogenase Family (ALDH1A2) Confirmation screens (AID 2061314). Further: nearly all actives have a fitted effect of over 65% in size. Further: potency means the concentration at half of the fitted maximal effect. The note with it: ALDH1A2 enzyme inhibition qHTS confirmation; series mostly up to 45.9 µM.
Assay [16] addresses Aldehyde dehydrogenase 1A1 (Homo sapiens) (UniProt P00352). The assay can be described thus: qHTS for Inhibitors of the Aldehyde Dehydrogenase Family (ALDH1A1) Confirmatory screens (AID 2061316). Further: nearly all actives have a fitted effect of over 65% in size. Further: potency means the concentration at half of the fitted maximal effect. Conditions: ALDH inhibition qHTS; series mostly up to 47.3 µM.
The target in assay [17] is Retinaldehyde dehydrogenase 3 (Homo sapiens) (UniProt P47895). The assay can be described thus: qHTS for Inhibitors of the Aldehyde Dehydrogenase Family (ALDH1A3) Confirmatory screens (AID 2061311). Further: nearly all actives have a fitted effect of over 60% in size. Further: potency means the concentration at half of the fitted maximal effect. Conditions: ALDH inhibition qHTS; series mostly up to 46 µM.

Structures are written as SMILES. Results filed as inconclusive are left out. Unmarked numbers belong to inactive results. Active and inactive are the calls of the source. Unless noted, the call rests on the fitted dose curve; in most records, active means well fitted curve in the direction sought with a large enough effect; inconclusive means small, poorly fitted or top-dose-only effect, or another doubt; inactive means no such curve, though single readings can be large; an effect the other way counts as inactive or inconclusive.

Cellular tumor antigen p53 (Homo sapiens), sequence (P04637 whole entry, looked up): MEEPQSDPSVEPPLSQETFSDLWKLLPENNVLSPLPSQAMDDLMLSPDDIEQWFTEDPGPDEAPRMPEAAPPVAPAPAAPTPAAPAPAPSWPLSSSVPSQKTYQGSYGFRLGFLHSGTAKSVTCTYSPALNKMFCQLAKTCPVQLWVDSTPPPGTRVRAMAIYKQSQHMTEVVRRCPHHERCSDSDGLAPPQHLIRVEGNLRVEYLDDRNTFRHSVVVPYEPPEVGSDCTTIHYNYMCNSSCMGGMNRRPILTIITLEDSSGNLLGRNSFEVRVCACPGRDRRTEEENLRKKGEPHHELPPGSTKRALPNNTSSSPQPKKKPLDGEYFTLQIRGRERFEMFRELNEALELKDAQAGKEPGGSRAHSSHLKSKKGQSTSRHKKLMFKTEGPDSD

As to `COc1ccc2c(c1)CCC1C2CC[C@@]2(C)C1CC[C@@H]2NCCCCCCN1C(=O)C=CC1=O` (stereo partly specified), the Potency entry in [1], in assay [2] and in [3] was “inactive” in each case.
`CSc1ccc2c(c1)N(CCC1CCCCN1C)c1ccccc1S2` (stereo unspecified): the Potency entry in assay [1], in [2] and in [3] was “inactive” each time.
`COc1cccc(C(=O)NCCN2CCN(c3ccc(Cl)cc3)CC2)c1`: the Potency entry in [1], in assay [2] and in [3] was “inactive” throughout.
Turning to `O=C(O)C1=CCCNC1`, the Potency entry in [1], in assay [2] and in [3] was “inactive” in each case.
With `CC(C)(NS(=O)(=O)c1ccc(Oc2ccc(F)cc2)cc1)C(=O)NO`, the Potency entry in [1], in assay [2] and in assay [3] was “inactive” in each case.
In the case of `CC1C(=O)N(C)C(=O)c2nc[nH]c21` (stereo unspecified), the Potency result in assay [1], in [2] and in [3] was “inactive” in each case.
In the case of `O=C(Nc1ccncc1)c1cc([N+](=O)[O-])ccc1Cl`, the Potency entry in assay [1], in [2] and in [3] was “inactive” each time.
Consider `COCCOC(=O)C1=C(C)NC(C)=C(C(=O)OC(C)C)C1c1cccc([N+](=O)[O-])c1` (stereo unspecified), for which the Potency entry in [1], in assay [2] and in assay [3] was “inactive” each time.
In the case of `CCCC(=O)NCCc1c2n(c3ccc(OC)cc13)CCCc1ccccc1-2`, the Potency result in assay [1], in assay [2] and in [3] was “inactive” throughout.
Take `COc1ccc2cc([C@H](C)C(=O)O)ccc2c1`: the Potency result in assay [1], in [2], in assay [4], in assay [3], in assay [5] and in assay [7] was “inactive” throughout. In addition, the Potency entry in assay [8], in assay [9], in assay [10], in [11] and in [12] was “inactive” in each case. In addition, the viability in assay [6] was 116%.
Regarding `Nc1nc2[nH]c(=O)cnc2c(=O)[nH]1`, the Potency entry in assay [1], in [2] and in [3] was “inactive” throughout.
On to `COc1ccc(-c2coc3cc(O[C@@H]4O[C@H](CO)[C@@H](O)[C@H](O)[C@H]4O)ccc3c2=O)cc1`, for which, in assay [2], the Potency result is “inactive”.
For the molecule `CN1CCC(=C2c3ccccc3CC(=O)c3sccc32)CC1`, the Potency result in assay [1], in [2], in assay [3], in [10], in assay [11] and in assay [12] was “inactive” throughout. Also, the viability in assay [6] was 112%. The Potency in [7] is 18.6 µM (active).
For the molecule `CCCCC#Cc1nc(NC)c2ncn([C@@H]3O[C@H](CO)[C@@H](O)[C@H]3O)c2n1`, the Potency entry in [1], in [13], in [14], in assay [15] and in [16] was “inactive” each time.
`CCCCNC(=O)NS(=O)(=O)c1ccc(C)cc1`: the Potency entry in assay [1], in [2] and in assay [3] was “inactive” each time.
Consider `O=c1[nH]c2ccccc2c2ccccc12`, for which the Potency entry in assay [1], in [2] and in [3] was “inactive” throughout.
As for `O=C1NC(=O)[C@@]2(CCOc3ccc(F)cc32)N1`, the Potency entry in assay [1], in [2] and in assay [3] was “inactive” in each case.
Regarding `NC1[C@H]2CN(c3nc4c(cc3F)c(=O)c(C(=O)O)cn4-c3ccc(F)cc3F)C[C@@H]12` (stereo partly specified), the Potency result in [1], in [2] and in assay [3] was “inactive” each time.
For `C=C(C)C1CC=C(C(=O)O)CC1` (stereo unspecified), the Potency result in assay [1], in [2] and in [3] was “inactive” throughout.
With `NCC(O)C1CCCCCCC1` (stereo unspecified), the Potency entry in assay [1], in assay [2] and in assay [3] was “inactive” in each case.
`O=C1NC(=O)c2cc(Nc3ccccc3)c(Nc3ccccc3)cc21`: the Potency in assay [1] is 30.1 µM (active). Moreover, the Potency entry in assay [3] is “inactive”.
As for `COc1cc2nc(N(C)CCCNC(=O)C3CCCO3)nc(N)c2cc1OC` (stereo unspecified), in [2], the Potency entry is “inactive”.
With `Nc1nc2ccc(Cl)cc2n2c(-c3ccccc3)nnc12`, the Potency result in assay [1], in assay [2] and in [3] was “inactive” in each case.
Consider `O=C(N[C@@H](Cc1ccccc1)C(=O)CCl)OCc1ccccc1`, for which the Potency in [1] was 12 µM (active); in assay [17] it was 11.2 µM (active); in assay [15], 0.798 µM (active); in assay [16], 0.318 µM (active). The Potency entry in assay [3] was “inactive”.
Turning to `COc1cc(-c2coc3cc(OCc4ccccc4)c(OC)c(O)c3c2=O)cc(O)c1OC`, the Potency entry in assay [2] is “inactive”.
`Cn1ccnc1`: the Potency result in assay [1], in assay [2] and in assay [3] was “inactive” each time.
On to `NC(=O)OCC(COC(N)=O)c1ccccc1`, for which the Potency result in assay [1], in assay [2], in assay [7], in [8], in assay [9] and in assay [10] was “inactive” throughout. The Potency result in assay [11] and in assay [12] was “inactive” throughout.
Take `CC(C)NC[C@@H](O)c1ccc(O)c(O)c1`: in assay [2], the Potency entry is “inactive”.
For `CCN1/C(=C/C(C)=O)Sc2ccc(OC)cc21`, the Potency entry in [1], in assay [2] and in [3] was “inactive” in each case. In addition, the viability in [6] was 93.6%. Moreover, the Potency was 18.6 µM (active) in assay [9] and 8.33 µM (active) in assay [11].
Turning to `CC(C)(C)OC(=O)N1CCN(c2ncc(NCc3ccc(-c4ccc(C#N)cc4)o3)cn2)CC1`, the Potency in assay [2] was 0.224 µM (active); in assay [13], 0.1 µM (active); in assay [14], 0.283 µM (active); in [4], 0.1 µM (active); in [17], 25.1 µM (active); in assay [15], 12.6 µM (active). Further, the Potency entry in [5] is “inactive”.
As for `C[N+](C)(C)CCOC(=O)CCC(=O)OCC[N+](C)(C)C`, the Potency entry in assay [1], in assay [13], in assay [14], in assay [17], in [15] and in assay [16] was “inactive” in each case.
Regarding `Cc1ccc(/C(=C\CN2CCCC2)c2ccccn2)cc1`, in [2], the Potency entry is “inactive”.
With `Oc1cc(O)cc(/C=C/c2ccc(O)c(O)c2)c1`, in [1], the Potency entry is “inactive”. Also, the Potency in assay [7] is 10.5 µM (active); in [8], 10.5 µM (active); in [10], 18.6 µM (active); in assay [11], 16.6 µM (active).
Take `O=C1C(SCCO)=C(SCCO)C(=O)c2ccccc21`: the Potency in assay [1] was 8.49 µM (active); in assay [2] it was 2.24 µM (active). In addition, the Potency result in [3] is “inactive”.
For `O=c1cc(-c2ccccc2F)[nH]c2cc3c(cc12)OCO3`, the Potency result in [1] and in assay [3] was “inactive” in each case.
With `CC(=O)N1CCN(c2ccc(OC[C@H]3CO[C@](Cn4ccnc4)(c4ccc(Cl)cc4Cl)O3)cc2)CC1`, the Potency entry in assay [1], in assay [2], in assay [3], in assay [7], in assay [8] and in [9] was “inactive” in each case. The Potency entry in [10] and in assay [11] was “inactive” each time.
As to `CC(C[N+](C)(C)C)OC(N)=O` (stereo unspecified), the Potency entry in assay [1], in assay [2], in assay [3], in [8], in [11] and in assay [12] was “inactive” in each case. Also, the viability in [6] is 116%.
Consider `CCCCCCC/C=C\CCCCCCCCC(=O)O`, for which the Potency entry in assay [1], in assay [2] and in assay [3] was “inactive” each time.
